Data: PubChem BioAssay (NCATS)
Values joined by “and” are separate entries in the source; they are usually repeats but may differ in a detail not shown here. Equal entries are not always repeated. Inconclusive results are not listed. Entries that show only a call come without a potency. Active and inactive are the calls of the source. Unless noted, the call rests on the fitted dose curve; in most records, active means well fitted curve in the direction sought with a large enough effect; inconclusive means small, poorly fitted or top-dose-only effect, or another doubt; inactive means no such curve, though single readings can be large; an effect the other way counts as inactive or inconclusive.

Experiments:
[1] = P-glycoprotein substrates identified in KB-8-5-11 adenocarcinoma cell line, qHTS therapeutic library screen (AID 1346987); further: nearly all actives have a fitted effect of over 65% in size; further: potency means the concentration at half of the fitted maximal effect
Outline: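 KB-8-5-11: colchicine-selected sub-line of KB-3-1 over-expressing P-gp; assay medium lacked colchicine. 72 h drug exposure at 37 degree C, CellTiter-Glo.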

[2] = qHTS to identify inhibitors of the type 1 interferon - major histocompatibility complex class I in skeletal muscle: primary screen against the NCATS Mechanism Interrogation Plate v5.0 (MIPE) Libary (AID 1347411); further: nearly all actives have a fitted effect of over 65% in size
Outline: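 Immortalized human C25cl48 myoblasts with HiBit knocked into endogenous HLA-B*08:01 were stimulated with 4.0 ng/ml IFN-beta and exposed to compounds (11-point 1:3 titration, top 46 uM final) for 24 hrs at 37 C; HiBiT lytic luminescence measured.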

[3] = target: Glutathione peroxidase 1 (Homo sapiens) (UniProt P07203); experiment: Primary qHTS Assay for Inhibitors of Recombinant Selenoprotein Glutathione Peroxidase 1 (GPX1) (AID 1845191); further: nearly all actives have a fitted effect of over 65% in size; further: potency means the concentration at half of the fitted maximal effect
Outline: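 10 nM GPX1 + cpd, 30 min RT; start w/ 1 mM GSH, 0.5 mM cumene hydroperoxide, 0.5 mM NADPH, 100 nM GR, 0.01% BSA; buffer 50 mM Tris-HCl pH 7.5, 2 mM EDTA, 150 mM NaCl; Fl 340/450, 0 & 15 min.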

[4] = qHTS drug screen for cell cycle checkpoint inhibitors in PARPi-resistant BRCA-mutant ovarian cancer cell lines. (AID 1963452; calls by dose curve); settings: PEO1/OlaR viability, CellTiter-Glo luminescence, 96 h, stronger effect = lower value
Outline: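 PEO1, PEO4 and PEO1/OlaR ovarian cancer cells, 600 per well, exposed 96 h at 37C to a dilution series. Viability read by CellTiter-Glo luminescence, normalized to DMSO and empty wells; activity summarized as Z-AUC.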

[5] = test system: Zika virus NS2B-NS3 protease; experiment: Primary screen GU AMC qHTS for Zika virus inhibitors (AID 1347154); further: nearly all actives have a fitted effect of over 70% in size
Outline: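 Fluorogenic AMC-substrate cleavage by noncovalent NS2B-NS3 protease complex (25 nM, pH 8.0 Tris buffer with Tween 20) followed for 15 minutes at room temperature (~20% conversion). Percent inhibition from ex340/em450 signal change, fitted by 4-parameter Hill equation.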

[6] = Primary qHTS for small molecule stabilizers of the endoplasmic reticulum resident proteome: Secreted ER Calcium Modulated Protein (SERCaMP) assay (AID 1508630)
Outline: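 GLuc-SERCaMP-expressing SH-SY5Y cells, pretreated 16 h with compound, are challenged with thapsigargin to empty ER calcium stores; after 4 h, coelenterazine is added directly to the medium and luminescence is imaged.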

[7] = Primary qHTS for inhibitors of nuclear receptor binding SET domain protein 2 (NSD2) in an isogenic RCH-ACV NSD2 p.E1099K mutant (9B) (AID 1645876); further: nearly all actives have a fitted effect of over 70% in size; further: potency means the concentration at half of the fitted maximal effect
[8] = Primary qHTS for inhibitors of nuclear receptor binding SET domain protein 2 (NSD2) in an RCH-ACV wild type WT cells (2C) (AID 1645877); further: nearly all actives have a fitted effect of over 70% in size; further: potency means the concentration at half of the fitted maximal effect
[9] = NCATS anti-infectives library activity on HEK293 viability as a counter-qHTS vs the C. elegans viability qHTS (AID 1745854)
Outline: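 HEK293 cells, 1500 per well, exposed 24 hr at 37C in 5% CO2 to compounds in a 1:5 titration, up to 41.7 uM final. Viability read as CellTiter-Glo luminescence after 10 min at room temperature.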

[10] = target: Phospholipid hydroperoxide glutathione peroxidase GPX4 (Homo sapiens) (UniProt P36969); experiment: Primary qHTS Assay for Inhibitors of Recombinant Selenoprotein Glutathione Peroxidase 4 (GPX4) (AID 1845192); settings: outcome: dose series up to 50 µM unless noted; further: nearly all actives have a fitted effect of over 65% in size; further: potency means the concentration at half of the fitted maximal effect
Outline: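 NADPH consumption, followed by fluorescence at 340/450 nm between 0 and 15 min, reports GPX4 activity via coupled glutathione reductase (100 nM). Enzyme 200 nM was pre-exposed to compound 30 min; 0.5 mM cumene hydroperoxide and 1 mM GSH served as substrates.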

[11] = target: Calcium and integrin-binding protein 1 (Homo sapiens) (UniProt Q99828); experiment: Primary qHTS for Identification of Calcium Integrin Binding Protein 1 (CIB1) Competitor (AID 1508620);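 further: GST tagged CIB1 binding a fluorescein labelled alphaIIb integrin peptide tracer; top concentration of the series differs between compounds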
Outline: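 CIB1-GST (1 uM final) and compound incubated 15 min at room temperature before adding FITC-alphaIIb peptide tracer (100 nM final). Competition for binding read by fluorescence polarization (ex 480, em 540) after another 15 min at room temperature.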

[12] = target: Cytochrome P450 1A2 (Homo sapiens) (UniProt P05177); experiment: p450-cyp1a2 (AID 410; calls by dose curve; further: potency means the concentration at half of the fitted maximal effect)
Outline: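 Human CYP1A2 (20nM) demethylated Luciferin-ME at its Km (100uM) in 100mM KPO4. After 10 min compound preincubation, NADPH regeneration ran the reaction 60 min at room temperature. Luciferin was read by luminescence, normalized to 57 uM furafylline.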

[13] = target: Glucocorticoid receptor (Homo sapiens) (UniProt P04150); experiment: GR-GFP Redistribution (AID 450;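 active means compounds whose dose series gives a full or clear partial fitted curve of increased nuclear translocation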; further: potency means the concentration at half of the fitted maximal effect); settings: U2OS GR-GFP nuclear translocation, laser cytometry, 2 h
[14] = target: Glucocorticoid receptor (Homo sapiens) (UniProt P04150); experiment: GR-EFC Redistribution (AID 451; calls by dose curve; further: potency means the concentration at half of the fitted maximal effect); settings: CHO-K1 GR-EFC translocation, beta-gal luminescence, 2 h
Outline: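 Translocation of GR-ED fusion to nuclear EA restores b-gal, read by luminescence after 1 h room-temperature detection. Engineered CHO-K1 biosensor cells, 1,000/well, exposed 2 h at 37 C to titrations up to 46 uM final.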

[15] = target: Mitogen-activated protein kinase 10 (Mus musculus) (UniProt Q61831); experiment: JNK3 AlphaScreen Assay (AID 530; active means well fitted curve in either direction with a large enough effect, not every such curve was filed as active;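 further: kinase came from lysate of stimulated human HepG2 cells; signal reports phosphorylation of biotinylated GST-cJun 1-79 at Ser73 with 10 µM ATP; series mostly up to about 57 µM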)
Outline: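 Room-temperature AlphaScreen kinase assay; pre-activated HepG2 lysate as JNK3 source, biotin-GST-cJun(1-79) substrate, 10 uM ATP, compound 15 min preincubation.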

[16] = target: 3',5'-cyclic-AMP phosphodiesterase 4B (Homo sapiens) (UniProt Q07343); experiment: qHTS Assay for Inhibitors of PDE-IV (AID 607; active means well fitted activation curve with a large enough effect in the main read-out, with a control signal flat, not every such curve was filed as active)
Outline: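 The readout is membrane depolarisation from a cAMP-sensing CNG channel, detected with a potential dye at ex 535/em 590. Cells were HEK293-derived (endogenous PDE-IV) at 1000 cells/well, titrated up to 22.9 uM final.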

[17] = target: Cytochrome P450 2C9 (Homo sapiens) (UniProt P11712); experiment: qHTS Assay for Inhibitors and Substrates of Cytochrome P450 2C9 (AID 883); further: potency means the concentration at half of the fitted maximal effect; nearly all actives have a fitted effect of over 60% in size
Outline: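 Luminescent read-out of deoxyluciferin hydroxylation, normalized to 57uM sulphaphenazole (AC100). Reaction: 10nM enzyme, 100uM Luciferin-H (equal to KM), 25mM KPO4, 10 min compound preincubation, then 60 min with NADPH regeneration, both at 37C.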

[18] = target: Cytochrome P450 3A4 (Homo sapiens) (UniProt P08684); experiment: qHTS Assay for Activators of Cytochrome P450 3A4 (AID 885); further: nearly all actives have a fitted effect of over 65% in size
Outline: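 Steps: enzyme/substrate mix dispensed; compound added, 10 min RT; NADPH regeneration solution added, 60 min RT; luciferin detection buffer stops reaction; 20 min later luminescence measured.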

[19] = target: Cytochrome P450 2C19 (Homo sapiens) (UniProt P33261); experiment: qHTS Assay for Inhibitors and Substrates of Cytochrome P450 2C19 (AID 899); further: potency means the concentration at half of the fitted maximal effect; nearly all actives have a fitted effect of over 60% in size
Outline: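 Luminescence readout of luciferin formed from 10uM Luciferin-H EGE (KM level) by 5 nM CYP2C19 in 50mM KPO4. 60 min NADPH-driven reaction at 37C after 10 min compound preincubation; data scaled to 57uM ketoconazole inhibition.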

[20] = target: DNA dC->dU-editing enzyme APOBEC-3G (Homo sapiens) (UniProt Q9HC16); experiment: qHTS for inhibitors of Vif-A3G interactions: Validation (AID 588379)
Outline: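 HeLa cells stably expressing Vif and A3G-eYFP, 700 cells/well, incubated overnight at 37 deg C, then exposed to compound overnight at 37 deg C. Inhibition of Vif-mediated degradation read as increased yellow fluorescence (Ex 488/Em 500-530) by laser-scanning cytometry.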

[21] = measured here: PEO1 parental Z-AUC

Phospholipid hydroperoxide glutathione peroxidase GPX4 (Homo sapiens), sequence (P36969 whole entry, looked up): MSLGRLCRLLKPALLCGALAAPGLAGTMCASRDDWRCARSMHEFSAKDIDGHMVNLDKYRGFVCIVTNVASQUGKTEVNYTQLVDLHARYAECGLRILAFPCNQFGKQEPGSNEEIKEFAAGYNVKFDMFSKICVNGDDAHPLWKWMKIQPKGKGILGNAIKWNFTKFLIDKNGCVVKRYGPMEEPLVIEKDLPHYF
Glutathione peroxidase 1 (Homo sapiens), sequence (P07203 whole entry, looked up): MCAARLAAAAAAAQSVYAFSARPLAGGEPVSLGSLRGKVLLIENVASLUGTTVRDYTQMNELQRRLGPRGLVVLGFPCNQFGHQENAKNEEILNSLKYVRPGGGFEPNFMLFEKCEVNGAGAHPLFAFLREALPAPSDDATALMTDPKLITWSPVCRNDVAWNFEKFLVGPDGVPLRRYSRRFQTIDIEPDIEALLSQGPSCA
Glucocorticoid receptor (Homo sapiens), sequence (P04150 whole entry, looked up, the tested form may be a part): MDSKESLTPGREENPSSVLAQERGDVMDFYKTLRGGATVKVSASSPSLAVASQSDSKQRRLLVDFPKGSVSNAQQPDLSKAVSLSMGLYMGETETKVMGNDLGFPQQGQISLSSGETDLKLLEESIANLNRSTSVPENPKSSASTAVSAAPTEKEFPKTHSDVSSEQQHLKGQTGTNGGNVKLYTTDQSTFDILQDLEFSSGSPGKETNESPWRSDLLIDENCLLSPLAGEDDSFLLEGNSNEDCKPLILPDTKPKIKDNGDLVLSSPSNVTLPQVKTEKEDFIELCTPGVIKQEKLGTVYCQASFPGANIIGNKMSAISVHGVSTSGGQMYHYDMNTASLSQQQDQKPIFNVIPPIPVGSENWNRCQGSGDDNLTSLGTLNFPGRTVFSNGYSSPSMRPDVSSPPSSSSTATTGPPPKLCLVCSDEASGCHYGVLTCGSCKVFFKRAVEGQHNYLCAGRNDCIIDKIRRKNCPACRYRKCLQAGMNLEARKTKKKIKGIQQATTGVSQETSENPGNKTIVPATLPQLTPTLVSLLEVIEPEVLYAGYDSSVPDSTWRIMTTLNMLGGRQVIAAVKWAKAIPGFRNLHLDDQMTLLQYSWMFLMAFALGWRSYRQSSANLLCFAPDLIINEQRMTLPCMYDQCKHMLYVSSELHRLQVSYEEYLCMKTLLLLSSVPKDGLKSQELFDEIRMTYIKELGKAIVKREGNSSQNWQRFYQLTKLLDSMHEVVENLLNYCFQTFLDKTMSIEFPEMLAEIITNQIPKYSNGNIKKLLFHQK
Cytochrome P450 1A2 (Homo sapiens), sequence (P05177 whole entry, looked up): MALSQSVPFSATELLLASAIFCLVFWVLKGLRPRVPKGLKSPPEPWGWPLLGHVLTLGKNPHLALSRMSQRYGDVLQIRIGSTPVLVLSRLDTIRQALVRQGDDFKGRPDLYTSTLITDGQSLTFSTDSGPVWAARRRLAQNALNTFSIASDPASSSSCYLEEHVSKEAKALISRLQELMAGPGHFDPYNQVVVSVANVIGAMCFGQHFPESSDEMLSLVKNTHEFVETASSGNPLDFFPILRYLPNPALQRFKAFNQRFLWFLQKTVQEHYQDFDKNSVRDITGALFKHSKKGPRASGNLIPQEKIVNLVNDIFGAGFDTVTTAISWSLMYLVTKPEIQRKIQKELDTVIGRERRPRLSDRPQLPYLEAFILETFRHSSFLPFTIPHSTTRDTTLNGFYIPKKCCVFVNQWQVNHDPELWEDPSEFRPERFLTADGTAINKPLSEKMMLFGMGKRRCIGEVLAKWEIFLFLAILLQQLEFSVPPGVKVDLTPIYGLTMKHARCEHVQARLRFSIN
3',5'-cyclic-AMP phosphodiesterase 4B (Homo sapiens), sequence (Q07343 whole entry, looked up): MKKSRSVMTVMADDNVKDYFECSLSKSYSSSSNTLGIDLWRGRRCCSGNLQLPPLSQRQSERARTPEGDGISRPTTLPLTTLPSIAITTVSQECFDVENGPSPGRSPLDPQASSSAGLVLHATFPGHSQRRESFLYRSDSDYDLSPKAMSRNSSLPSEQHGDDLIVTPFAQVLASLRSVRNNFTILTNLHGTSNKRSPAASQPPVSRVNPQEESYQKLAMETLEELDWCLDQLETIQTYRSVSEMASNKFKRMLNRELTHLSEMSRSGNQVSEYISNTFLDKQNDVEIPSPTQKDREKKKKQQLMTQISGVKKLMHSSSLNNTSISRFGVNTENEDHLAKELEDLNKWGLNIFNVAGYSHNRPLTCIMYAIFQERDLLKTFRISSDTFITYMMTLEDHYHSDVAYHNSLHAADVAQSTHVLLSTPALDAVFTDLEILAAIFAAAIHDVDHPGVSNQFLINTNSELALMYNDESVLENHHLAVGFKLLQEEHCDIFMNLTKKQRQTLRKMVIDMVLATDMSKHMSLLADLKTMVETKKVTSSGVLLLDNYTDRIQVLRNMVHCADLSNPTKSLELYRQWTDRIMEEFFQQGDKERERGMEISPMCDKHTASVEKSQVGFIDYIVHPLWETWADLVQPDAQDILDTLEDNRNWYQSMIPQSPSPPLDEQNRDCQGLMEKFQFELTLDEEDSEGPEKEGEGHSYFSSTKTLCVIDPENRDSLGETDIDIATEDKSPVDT
Cytochrome P450 3A4 (Homo sapiens), sequence (P08684 whole entry, looked up): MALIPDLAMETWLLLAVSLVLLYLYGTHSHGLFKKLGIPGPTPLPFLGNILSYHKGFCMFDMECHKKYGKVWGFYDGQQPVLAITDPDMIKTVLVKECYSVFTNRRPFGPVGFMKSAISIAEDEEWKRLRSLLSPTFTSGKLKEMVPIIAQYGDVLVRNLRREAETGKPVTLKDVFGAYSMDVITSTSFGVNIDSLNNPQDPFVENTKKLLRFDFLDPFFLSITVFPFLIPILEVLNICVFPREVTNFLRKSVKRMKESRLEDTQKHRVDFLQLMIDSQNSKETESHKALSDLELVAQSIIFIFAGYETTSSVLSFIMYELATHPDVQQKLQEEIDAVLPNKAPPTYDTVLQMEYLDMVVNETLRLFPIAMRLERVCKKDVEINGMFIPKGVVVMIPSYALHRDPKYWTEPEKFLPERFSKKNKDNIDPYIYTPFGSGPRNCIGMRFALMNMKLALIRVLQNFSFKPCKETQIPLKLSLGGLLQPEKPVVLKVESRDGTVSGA
DNA dC->dU-editing enzyme APOBEC-3G (Homo sapiens), sequence (Q9HC16 whole entry, looked up): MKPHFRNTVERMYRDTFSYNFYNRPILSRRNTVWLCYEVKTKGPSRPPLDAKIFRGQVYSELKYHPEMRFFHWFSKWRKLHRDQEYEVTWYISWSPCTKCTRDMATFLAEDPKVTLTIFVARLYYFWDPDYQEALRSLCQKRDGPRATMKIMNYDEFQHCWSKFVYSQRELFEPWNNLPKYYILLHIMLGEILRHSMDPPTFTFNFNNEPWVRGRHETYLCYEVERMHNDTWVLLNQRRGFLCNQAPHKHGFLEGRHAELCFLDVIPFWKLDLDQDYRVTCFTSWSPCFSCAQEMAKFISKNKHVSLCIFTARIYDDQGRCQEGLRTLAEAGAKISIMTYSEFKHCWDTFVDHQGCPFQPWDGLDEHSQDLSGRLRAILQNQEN
Calcium and integrin-binding protein 1 (Homo sapiens), sequence (Q99828 whole entry, looked up): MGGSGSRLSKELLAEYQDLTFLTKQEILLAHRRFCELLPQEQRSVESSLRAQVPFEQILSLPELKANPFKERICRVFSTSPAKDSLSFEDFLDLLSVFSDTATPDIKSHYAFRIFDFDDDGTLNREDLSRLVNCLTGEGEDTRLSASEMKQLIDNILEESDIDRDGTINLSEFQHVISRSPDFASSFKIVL
Cytochrome P450 2C9 (Homo sapiens), sequence (P11712 whole entry, looked up): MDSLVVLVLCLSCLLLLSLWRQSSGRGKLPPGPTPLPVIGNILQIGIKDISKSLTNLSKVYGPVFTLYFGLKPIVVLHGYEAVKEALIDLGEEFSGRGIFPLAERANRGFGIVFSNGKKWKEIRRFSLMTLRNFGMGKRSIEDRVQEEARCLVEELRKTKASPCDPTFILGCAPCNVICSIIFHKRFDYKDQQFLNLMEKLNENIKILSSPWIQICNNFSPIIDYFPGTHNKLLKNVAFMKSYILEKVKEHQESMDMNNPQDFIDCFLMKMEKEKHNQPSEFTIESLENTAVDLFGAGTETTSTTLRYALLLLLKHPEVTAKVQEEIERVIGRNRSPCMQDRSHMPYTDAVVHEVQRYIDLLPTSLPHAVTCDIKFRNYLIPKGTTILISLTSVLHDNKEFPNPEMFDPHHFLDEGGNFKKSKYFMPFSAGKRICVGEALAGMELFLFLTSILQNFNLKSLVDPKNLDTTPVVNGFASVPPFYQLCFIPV
Cytochrome P450 2C19 (Homo sapiens), sequence (P33261 whole entry, looked up): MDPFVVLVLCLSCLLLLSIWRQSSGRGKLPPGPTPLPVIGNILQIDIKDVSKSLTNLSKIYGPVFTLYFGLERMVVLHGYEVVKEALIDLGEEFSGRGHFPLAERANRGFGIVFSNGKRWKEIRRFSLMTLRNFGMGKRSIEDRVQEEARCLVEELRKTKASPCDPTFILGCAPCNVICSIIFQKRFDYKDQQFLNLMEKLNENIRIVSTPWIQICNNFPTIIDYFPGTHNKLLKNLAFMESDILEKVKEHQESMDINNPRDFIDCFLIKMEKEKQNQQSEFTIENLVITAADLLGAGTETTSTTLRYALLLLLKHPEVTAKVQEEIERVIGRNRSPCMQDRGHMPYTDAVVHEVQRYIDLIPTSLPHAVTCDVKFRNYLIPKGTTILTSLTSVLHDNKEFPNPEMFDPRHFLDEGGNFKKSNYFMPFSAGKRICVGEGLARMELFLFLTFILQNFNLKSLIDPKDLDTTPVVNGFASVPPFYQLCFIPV

O=C(NOCCO)c1ccc2cncn2c1Nc1ccc(I)cc1F
Potency [1]: inactive | Potency [2]: inactive | Potency [3]: inactive | Z-AUC [4]: 1.17 (inactive) | Z-AUC [4, 21]: 0.484 | Z-AUC ([4]; measured here: PEO4 Z-AUC): 0.455

COc1ccc(C(=O)Nc2sc3c(c2C(N)=O)CCCC3)cc1OC
Potency [1]: inactive | Potency [5]: inactive | Potency [6]: inactive | Potency [7]: inactive | Potency [8]: inactive | Potency [3]: inactive

Cc1ccc2cc(-c3c(C)ccc(C(=O)c4c(-c5ccccc5)n(C)n(-c5ccccc5)c4=O)c3N)ccc2n1
Potency [1]: 16.4 µM (active) | Potency [2]: inactive | Potency [3]: inactive | Z-AUC [4]: -0.557 (inactive) | Z-AUC [4, 21]: -0.233 | Z-AUC ([4]; measured here: PEO4 Z-AUC): -0.0214

CC(C)C(=O)OC[C@@]1(N=[N+]=[N-])O[C@@H](n2ccc(N)nc2=O)[C@H](OC(=O)C(C)C)[C@@H]1OC(=O)C(C)C
Potency [1]: inactive | Potency [7]: inactive | Potency [8]: inactive | outcome [9]: inactive

CN(CCO)C1CCN(c2ccc(Nc3ncc4c5ccnc(F)c5n(C5CCCC5)c4n3)nc2)CC1
Potency [1]: 11.2 µM (active) | Potency [2]: inactive | Potency [7]: 0.574 µM (active) | Potency [8]: 0.512 µM (active) | Potency [3]: inactive | Potency [10]: inactive | Z-AUC [4]: -1.43 (inactive) | Z-AUC [4, 21]: -0.563 | Z-AUC ([4]; measured here: PEO4 Z-AUC): -1

CC/C(=C(/CC)c1ccc(O)c(CN(CC)CC)c1)c1ccc(O)c(CN(CC)CC)c1
Potency [1]: 14.6 µM (active) | Potency [7]: 9.2 µM (active) | Potency [8]: 16.4 µM (active)

Cc1ccc(NS(=O)(=O)c2cc3c(cc2N[C@@H](C)CO)NC(=O)CC3)cc1C
Potency [1]: inactive | outcome [11]: inactive

O=C1NCCSc2c1sc1ccc(O)cc21
Potency [1]: 10.3 µM (active) | Potency [7]: 5.8 µM (active) | Potency [8]: 3.66 µM (active) | Potency [3]: inactive

Cc1c(-c2ccnc(Nc3cc(Br)cc(C(F)(F)F)c3)n2)sc(=O)n1C
Potency [1]: inactive | Potency [7]: 5.8 µM (active) | Potency [8]: 4.11 µM (active) | Potency [3]: inactive

CC(CCc1ccccn1)(CCc1ccccn1)C(=O)c1ccccc1
Potency [1]: inactive | Potency [7]: inactive | Potency [8]: inactive | Potency [3]: inactive

CC(Sc1nc2c(cnn2-c2cccc(Cl)c2)c(=O)[nH]1)C(N)=O (stereo not given)
Potency [1]: inactive | Potency [7]: inactive | Potency [8]: inactive | Potency [3]: inactive

CC1=CC(=O)C(C(C)C)=C/C1=N/OC(=O)c1ccccc1C
Potency [1]: inactive | Potency [7]: 8.2 µM (active) | Potency [8]: 11.6 µM (active)

Nc1[nH]nc2nc3ccccc3nc12
Potency [12]: 0.316 µM (active) | Potency [13]: > 46 µM (inactive) | Potency [14]: > 46 µM (inactive) | Potency [15]: inactive | Potency [16]: inactive | Potency [17]: 2 µM (active) | Potency [18]: inactive | Potency [19]: 0.631 µM (active) | Potency [20]: inactive | Potency [1]: inactive | Potency [5]: inactive | Potency [6]: inactive | Potency [7]: inactive | Potency [8]: inactive | Potency [3]: inactive

NC(=O)c1nc(F)c[nH]c1=O
Potency [1]: inactive | Potency [2]: inactive | Potency [7]: inactive | Potency [8]: inactive | Potency [3]: 20.2 µM (active) | Potency [10]: 9.04 µM (active) and 22.4 µM (active) | Z-AUC [4]: -0.413 (inactive) | Z-AUC [4, 21]: -0.874 | Z-AUC ([4]; measured here: PEO4 Z-AUC): -0.858

NC(=O)c1ncn(C2O[C@H](CO)[C@@H](O)[C@H]2O)c1N (stereo not given in full)
Potency [1]: inactive | Potency [7]: inactive | Potency [8]: inactive

CN(C)CCOc1ccc(-c2nc(-c3ccc4c(c3)CC/C4=N/O)c(-c3ccncc3)[nH]2)cc1
Potency [1]: inactive | Potency [7]: 3.66 µM (active) | Potency [8]: 7.31 µM (active)
